Bioassay records as filed in PubChem BioAssay.
The list is not random: actives were taken first. Their share in the collection is about 10%.
ALDH1A1 inh – blocks purified human ALDH1A1 activity | P00352 | AID 1030 | Purified ALDH1A1, NADH fluorescence, propionaldehyde substrate | 7.3% of 220,000 active | Potency, µM (doses to about 75.3 µM), for the others: top-dose activity, negative = inhibition, actives largely listed as inhibitors;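 note: potency is the fitted concentration of half-maximal effect; plate controls were no enzyme wells and a reference inhibitor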
Target sequence (P00352 whole entry, looked up): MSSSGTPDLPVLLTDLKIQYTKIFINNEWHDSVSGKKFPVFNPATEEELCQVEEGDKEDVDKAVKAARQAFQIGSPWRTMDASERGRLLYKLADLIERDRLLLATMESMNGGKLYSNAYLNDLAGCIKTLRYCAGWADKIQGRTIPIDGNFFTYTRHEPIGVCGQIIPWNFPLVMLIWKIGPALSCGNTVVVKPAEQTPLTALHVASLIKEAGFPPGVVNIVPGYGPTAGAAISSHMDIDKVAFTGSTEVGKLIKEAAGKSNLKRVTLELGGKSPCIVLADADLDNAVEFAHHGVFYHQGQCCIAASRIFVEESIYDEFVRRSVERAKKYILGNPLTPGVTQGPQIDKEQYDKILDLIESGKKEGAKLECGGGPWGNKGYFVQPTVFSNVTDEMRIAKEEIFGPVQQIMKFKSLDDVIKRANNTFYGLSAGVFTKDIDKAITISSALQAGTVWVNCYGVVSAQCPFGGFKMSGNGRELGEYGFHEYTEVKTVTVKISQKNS
Luc counter – blocks Kinase-Glo luciferase, a counter-screen artifact. Kinase-Glo luciferase, ATP luminescence, 8 min. AID 1379. Potency, µM (top dose mostly 38.3 µM), for inactives: at the top dose activity change, negative = inhibition, usual class: inhibitors. Q27757. 0.28% of 200,000 active; active = well fitted inhibition curve with a large enough effect; inconclusive = small, poorly fitted or top-dose-only effect; note: potency is the fitted concentration of half-maximal effect; nearly all actives have a fitted effect of over 60% in size
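Recombinant Kinase-Glo luciferase, 10 uM ATP (linear range), luciferin; imidazole pH 7.2 / KCl / MgCl2 / Tween / BSA buffer; 8 min RT; luminescence.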
LMNA splice mod – changes lamin A minigene splicing in HeLa cells; Potency, µM (doses to about 46.1 µM), for the others: top-dose ratio change, negative = inhibition, usual class: inhibitors; 0.01% of 200,000 active; AID 1487; HeLa LMNA splicing GFP/RFP minigene ratio, 48 h; active = well fitted inhibition curve with a large enough effect in the signal ratio, with a control signal flat, not every such curve was filed as active; inconclusive = small, poorly fitted or top-dose-only effect, or effect the other way, or a change in a side signal; the % refers to the signal ratio; note: potency is the fitted concentration of half-maximal effect
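S3 HeLa stable clones carrying a lamin A-EGFP splicing minigene plus DsRed2 were seeded at 600 cells/well in Opti-MEM with 2% FBS, pin-dosed and incubated 48 h at 37°C. Acumen cytometry (488 nm) gave the GFP/RFP total-intensity ratio.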
PNC inhibitor – inhibitors of perinucleolar compartment assembly; PC3M PTB-GFP, PNC prevalence imaging, 16 h; hits give low values; activity change (PNC), negative = inhibition, % at 10 µM; 3.1% of 140,000 active; AID 2417;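 active = readout at or below -70, meaning at least 70% loss of cells showing the perinucleolar compartment, a nuclear body marking cancer cells; inconclusive = readout between -30 and a set limit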;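 note: plate controls were DMSO wells for no effect and camptothecin positive control wells for full effect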
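Read-out is percentage of cells bearing a perinucleolar compartment, from automated 20x imaging of fixed, Hoechst-stained PC3M PTB-GFP cells. Cells were seeded 4 h, then exposed 16 h to compound (23 nl of library stock) in duplicate plates.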
HPGD block – inhibitors of human 15-hydroxyprostaglandin dehydrogenase (HPGD) | P15428 | purified HPGD, NADH fluorescence kinetic, PGE2 substrate | Potency, µM, without a hit: at the top dose activity change, negative = inhibition, usual class: inhibitors | 4.3% of 150,000 active | AID 894; note: potency is the fitted concentration of half-maximal effect
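NADH formation kinetics: reaction with 30 uM PGE2 and 1 mM NAD+ (final), 20 nM enzyme, Tris-HCl pH 8 with Tween 20, after 15 min compound preincubation at room temperature. Fluorescence change, last versus first of five reads.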
An asterisk follows results filed as active; ? = inconclusive; . = no result given; [ ] = another dose, or the depositor's remark. Unless noted, calls come from the whole dose curve; as a rule, active = well fitted inhibition curve with a large enough effect (not every such curve was filed as active); inconclusive = small, poorly fitted or top-dose-only effect, or another doubt; inactive = no such curve, though single readings can be large or run the other way. Unless noted, % is set by controls: 0 for no effect and ±100 for the full control effect.

SMILES	ALDH1A1 inh	Luc counter	LMNA splice mod	PNC inhibitor	HPGD block
COc1ccc(NS(=O)(=O)c2ccc(N3CCCC3)c(NC(=S)Nc3cccc(C)c3C)c2)cc1	8.9µM*	3%	?	?	13µM*
CC(C)(C)C1CCc2sc(C(=O)NNC(=O)CCl)cc2C1 (centres undefined)	3.2µM*	7%	.	.	.
N#CCCN(C(=O)CCl)c1cccc(Cl)c1	0.11µM*	-1%	.	.	.
Cc1[nH]c(C)c(CN(C)C)c1CN(C)C	9%[13.5 µM]	-12%[7.66 µM]	.	.	-6%
CCOC(=O)c1oc2ccc(/C=N/O)c(Cl)c2c1C	2%	-1%	.	.	.
NC(N)=NC(N)=Nc1c(F)c(F)c(F)c(F)c1F	3%[13.5 µM]	3%[7.66 µM]	.	.	-7%
Cc1ccccc1S(=O)(=O)O[C@@H]1NS(=O)(=O)c2ccccc21	17%[13.5 µM]	0%[7.66 µM]	.	.	1%
Cn1c(=O)[nH]c(=O)c2c1nc(SCC(O)CO)n2Cc1ccccc1Cl (centres undefined)	14µM*	-5%	-3%	1	-22%
O=C(NCc1cn2ccsc2n1)c1cccc(C(F)(F)F)c1	9%	1%	19%	-14	-13%
O=C1/C(=C/N(C(=O)c2ccco2)c2ccc(Cl)cc2)Sc2ccccc21	-6%	-16%	3%	-25	-14%
O=S(=O)(Nc1ccc(Cc2ccncc2)cc1)N1CCCC1	3%	0%	-9%	?	25µM*
CN(Cc1ccccc1)C(=O)[C@H](Cc1ccc2ccccc2c1)NC(=O)[C@@H]1CCCN1C(=O)Nc1ccccc1[N+](=O)[O-]	-4%	1%[39.9 µM]	.	.	-6%
CCOC(=O)c1cc2n(c1/N=C/N(C)C)-c1ccccc1C2=O	18µM*	-3%	16%	-26	-14%
O=C(COC(=O)C12CC3CC(CC(C3)C1)C2)NC12CC3CC(CC(C3)C1)C2	14µM*	-1%	22%[0.0737 µM]	17	-26%
CC(C)OC(=O)/C(C#N)=C\c1cccnc1	8.9µM*	5%	-6%[46 µM]	.	.
Cc1nnc(SCC(=O)NC2CCCCC2C)s1 (centres undefined)	4%	-2%	-3%[46 µM]	.	.
O=S(=O)(Nc1cccc(CO)c1)c1cccs1	?	.	13%[46 µM]	.	.
CCCCOc1ccccc1NC(=O)Cn1c(-c2nonc2N)nc2ccccc21	3%	1%	?	-95*	-14%
Cc1ccc(N2CCN(C(=S)c3ccc(N(C)C)cc3)CC2)cc1	7.9µM*	-1%	?	?	25µM*
Cc1cccc(N2CCN(C(=O)CCS(=O)(=O)c3ccc(Br)cc3)CC2C)c1 (centres undefined)	0%	-1%	.	.	.
O=C(c1ccccc1)c1ccc2nc[nH]c2c1	?	2%	1%	33	22µM*
O=C(CN1CCC(c2nc3ccccc3s2)CC1)NCc1cccs1	6.3µM*	0%	?	23	?
CS(=O)(=O)Nc1cccc(-c2cncnc2Nc2ccc(F)cc2)c1	?	.	3%	.	.
CC(C)n1c(N2CCN(CC(=O)NCc3cccs3)CC2)nc2ccccc21	10µM*	-2%	-19%	15	-11%
COc1ccccc1NC(=O)CSc1nnc(-c2ccc(NC(C)=O)cc2)n1C	-5%	0%	13%	-2	-7%
SMILES	ALDH1A1 inh	Luc counter	LMNA splice mod	PNC inhibitor	HPGD block
Cc1ccc(C(=O)CC2(O)C(=O)N(Cc3ccccc3Cl)c3ccccc32)o1 (centres undefined)	3.5µM*	-2%	?	-17	-21%
COc1ccc(-n2nnnc2SCC(=O)N2CCN(C(=O)c3ccco3)CC2)cc1OC	32µM*	-1%	.	.	.
CCOC(=O)c1c(C)oc2c1c(C(c1cccnc1)N1CCCCC1)c(O)c1ccccc12 (centres undefined)	?	-3%	3%	?	-22%
CNc1ncnc(Sc2nc(N)nc3nc[nH]c23)c1[N+](=O)[O-]	21%[13.5 µM]	2%[7.66 µM]	.	.	-4%
S=C(Nc1ccc(Cl)cc1Cl)Nn1cnnc1	5%	2%	-11%	?	7.9µM*
CCOC(=O)c1nnn(-c2nonc2N)c1CN(C)C1CCCCC1	2µM*	-3%	1%	?	-7%
Cc1ccc(N2C(=O)C3C4C=CC(CNC(=S)N5CCN(c6cccc(C)c6)C(C)C5)(O4)C3C2=O)cc1 (centres undefined)	1.6µM*	2%	?	.	.
O=C(/C=C/c1ccccc1Cl)Nc1ccc(-c2nnc3n2CCCCC3)cc1	-4%	-2%	-5%	-6	4µM*
COc1ccc2cc(CN(CC3CCCO3)C(=S)NCc3ccco3)c(=O)[nH]c2c1 (centres undefined)	3.5µM*	-1%	.	.	.
CN(c1ccccc1)c1nc2ccsc2c(=O)s1	-16%	-2%	6%	18	28µM*
